Here are results for 66 compounds from PubChem BioAssay AID1851 (National Center for Advancing Translational Sciences (NCATS), 2009).

The whole screen tested about 16,000 compounds, of which about 2,600 (16%) were called active. About 20% were inconclusive and are not listed. Only a sample is shown. Values without a mark were called inactive. The call rests on the fitted dose curve; in most records, active means well fitted curve in the direction sought with a large enough effect; inconclusive means small, poorly fitted or top-dose-only effect, or effect the other way; inactive means no such curve, though single readings can be large or run the other way.
On the % scale 0 is the no-effect control and ±100 the full control effect.

The target in the assay is Cytochrome P450 2D6 (Homo sapiens) (UniProt P10635). The assay is described as follows: Cytochrome panel assay with activity outcomes. To be noted: recombinant CYP, pro-luciferin dealkylation, luminescence, p450-cyp2d6; series mostly up to 57.1 µM.
Sequence of Cytochrome P450 2D6 (Homo sapiens) (P10635 whole entry, looked up): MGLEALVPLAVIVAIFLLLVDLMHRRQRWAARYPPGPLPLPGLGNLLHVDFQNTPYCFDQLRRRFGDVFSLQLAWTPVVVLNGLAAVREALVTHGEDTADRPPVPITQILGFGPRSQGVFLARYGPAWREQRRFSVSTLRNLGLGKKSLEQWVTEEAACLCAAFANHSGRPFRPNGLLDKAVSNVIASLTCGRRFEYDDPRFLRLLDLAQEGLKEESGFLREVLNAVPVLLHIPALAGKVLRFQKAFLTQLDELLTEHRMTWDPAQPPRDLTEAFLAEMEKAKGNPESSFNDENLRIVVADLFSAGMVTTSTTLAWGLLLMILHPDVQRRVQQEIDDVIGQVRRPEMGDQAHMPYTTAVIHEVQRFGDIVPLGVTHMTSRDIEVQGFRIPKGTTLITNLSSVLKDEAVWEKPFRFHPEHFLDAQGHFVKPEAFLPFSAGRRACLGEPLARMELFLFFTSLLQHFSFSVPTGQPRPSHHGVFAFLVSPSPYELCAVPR
Turning to `CC(=O)Oc1ccccc1C(=O)Oc1ccccc1C(=O)O`, the AC50 result is “inactive”.

For `CCCCC(=O)NNC(=S)NC(=O)c1cccc([N+](=O)[O-])c1`, the AC50 result is “inactive”.

In the case of `CN(C)c1ccc(-c2nc(N(C)C)c3ccccc3n2)cc1`, the AC50 is 7.94 µM (active).

Consider `COc1cccc(-c2nnc3n2N=C(C(C)(C)C)CS3)c1`, for which the AC50 entry is “inactive”.

Regarding `Cn1cccc1C(=O)N1CCC2(CC1)CN(C(=O)Nc1ccccc1)C2`, the AC50 result was “inactive”.

In the case of `OC[C@@H]1O[C@@H](n2cnc3c(NC4CCCCC4)ncnc32)[C@@H](O)[C@H]1O`, the AC50 entry was “inactive”.

`O=C(NCc1n[nH]c(=S)n1-c1cccc(Cl)c1)c1ccc(S(=O)(=O)N2CCCC2)cc1`: the AC50 entry is “inactive”.

Turning to `Cc1cccc(C(=O)NN(C)c2nc(-c3ccccc3)nnc2C(F)(F)F)c1`, the AC50 result was “inactive”.

In the case of `C[C@@H]1O[C@H]2C3=C(C(=O)[C@H]4O[C@@H]4[C@H]3O)[C@@H]1[C@@H]1[C@@H](C)OC=C3[C@H](O)[C@H]4O[C@@H]4/C(=N\OCc4ccccc4)[C@]312`, the activity, negative = inhibition was -8.47% [at 11.4 µM].

In the case of `Cc1noc(COc2ccc(OCc3nc(C)no3)cc2)n1`, the AC50 entry is “inactive”.

Consider `c1ccc2c(CN3CCN(Cc4c[nH]c5ccccc45)CC3)c[nH]c2c1`, for which the concentration at half-maximal activity (AC50) was 2.51 µM (active).

Turning to `O=c1c(-c2ccc(F)cc2)nc2cnc(N3CCOCC3)nc2n1C[C@H]1CCCO1`, the AC50 entry was “inactive”.

For `CS(=O)(=O)c1cnc2c(-c3ccc(F)cc3)cnn2c1N`, the AC50 entry was “inactive”.

In the case of `Cc1ccc(-c2nnc(-c3ccc(NC(=O)c4cccs4)cc3)o2)cc1`, the AC50 result was “inactive”.

For the compound `FC(F)(F)c1ccccc1-c1ccc2ncnc(NCc3cccnc3)c2c1`, the AC50 was 1.58 µM (active).

Consider `CCN(C(=O)Cn1c(=O)oc2ccccc21)c1cccc(C(F)(F)F)c1`, for which the AC50 result is “inactive”.

Regarding `C=C(CC1([C@@H](NP(=O)(c2ccccc2)c2ccccc2)[C@H]2C[C@@H]2CCN(C(=O)OCC)S(=O)(=O)c2ccc(C)cc2)CC1)c1ccccc1`, the AC50 result was “inactive”.

Take `COc1cccc(C(=O)n2c(SC)nc3cc4c(cc32)OCCO4)c1`: the AC50 entry is “inactive”.

For `Cc1cccc(NC(NC(=O)c2cccnc2)C(Cl)(Cl)Cl)c1` (stereo unspecified), the AC50 entry is “inactive”.

For `O=c1c2ccccc2c(-c2ccc(Br)cc2)nn1Cc1ccccc1`, the AC50 entry was “inactive”.

Turning to `Cc1n[nH]c(=O)nc1NCc1ccccc1Cl`, the AC50 entry was “inactive”.

With `CCCCNC(=O)NS(=O)(=O)c1ccc(C(=O)OC(C)C)o1`, the AC50 result was “inactive”.

Regarding `CCCCC1(C)Nc2ccccc2-c2nc3ccccc3n21` (stereo unspecified), the AC50 is 20 µM (active).

As to `O=C(OCn1nnc2ccccc2c1=O)c1cccnc1`, the AC50 result was “inactive”.

Regarding `O=C(NCCCN1CCc2ccccc2C1)Nc1ccc(Cl)cc1`, the AC50 was 3.55 µM (active).

In the case of `O=c1n(CCCN2CCN(c3cccc(Cl)c3)CC2)nc2ccccn12`, the AC50 entry is “inactive”.

Regarding `O=C1[C@@H]2C=CC=CC2=NC(=S)N1CCN1CCC(=C(c2ccc(F)cc2)c2ccc(F)cc2)CC1`, the AC50 was 12.6 µM (active).

For the compound `Cc1ccc(N(C(=O)c2csnn2)C(C(=O)NC(C)(C)C)c2cccs2)cc1` (stereo unspecified), the AC50 result was “inactive”.

Regarding `O=C(CNC(=O)c1ccco1)OC(C(=O)c1ccccc1)c1ccccc1` (stereo unspecified), the AC50 result is “inactive”.

As for `CCC(C)NC(=O)c1cnn2c(C)c3c(nc12)CCCC3` (stereo unspecified), the AC50 entry was “inactive”.

On to `Cc1cccn2c(=O)c(/C=N/O)c(N3CCCC3)nc12`, for which the AC50 entry was “inactive”.

`Cc1cccc(CSCCNC(=O)c2ccc(N(C)S(=O)(=O)c3ccccc3)cc2)c1`: the AC50 was 3.98 µM (active).

Take `COCCn1c(=O)cnc2cnc(Oc3ccccc3)nc21`: the AC50 entry was “inactive”.

Take `CCn1c(-c2ccccc2Cl)nn(CC(=O)Nc2ccc(OC)cc2)c1=S`: the AC50 entry was “inactive”.

With `COCCn1c(=O)c(-c2cccc(C#N)c2)nc2cnc(N3CCN(C)CC3)nc21`, the AC50 result is “inactive”.

For `CSc1nsc(SC)c1C(=O)Nc1ccc(C)cc1`, the AC50 is 10 µM (active).

Take `CCn1c(SCC(=O)N/N=C/C=C\c2ccccc2[N+](=O)[O-])nnc1-c1ccccc1`: the AC50 result was “inactive”.

For the compound `CC[N+](CC)(CC)CCOc1ccc(/C=C\c2ccccc2)cc1`, the half-maximal activity concentration (AC50) is 7.94 µM (active).

As to `CCN1C(=O)C(CC(=O)Nc2ccc(OC)cc2)N(Cc2cccnc2)C1=S` (stereo unspecified), the AC50 entry was “inactive”.

In the case of `Cc1noc(C)c1C(=O)N1CCC2(CCCN(C(=O)Nc3cccc(F)c3)C2)CC1`, the AC50 entry was “inactive”.

Regarding `Clc1ccc2oc(-c3cccnc3)nc2c1`, the AC50 entry is “inactive”.

As to `CCOc1ccc(-n2c(N)c(C(=O)NCc3cccnc3)sc2=S)cc1`, the AC50 result is “inactive”.

Turning to `Cc1nc2cnc(Oc3cccc(Cl)c3)nc2n(CCc2ccccc2)c1=O`, the AC50 entry is “inactive”.

`c1ccc(CSc2nnc(-c3sccc3-n3cccc3)o2)cc1`: the AC50 is 14.1 µM (active).

For `CC(C)n1cc(/C=C2/SC(=O)N(CC(=O)Nc3ccc4c(c3)OCO4)C2=O)c2ccccc21`, the AC50 entry was “inactive”.

For the compound `CCC(C)NS(=O)(=O)c1ccc(OCC(=O)Nc2ccc3c(c2)OCCO3)cc1` (stereo unspecified), the AC50 result was “inactive”.

Turning to `CN1[C@@H](CC(=O)c2ccccc2)CCC[C@@H]1C[C@@H](O)c1ccccc1`, the AC50 was 0.251 µM (active).

Turning to `CSc1nc2c(c(C(F)(F)F)n1)CC(C)CC2` (stereo unspecified), the AC50 result was “inactive”.

As to `O=C(c1csnn1)N1CCC2(CC1)CCN(c1ccncc1)CC2`, the AC50 entry was “inactive”.

For the compound `CC(C)(C)C(=O)Nc1nnc(SCC(=O)NCc2cccs2)s1`, the AC50 entry was “inactive”.

For the compound `O=C(CSCc1ccc(Cl)cc1)Nc1nccs1`, the half-maximal activity concentration (AC50) is 5.62 µM (active).

On to `Cc1cc(C(=O)Nc2c(C)n(C)n(-c3ccccc3)c2=O)c2ccccc2n1`, for which the AC50 result was “inactive”.

Take `Cc1noc(C)c1C(=O)N1CCC[C@@]2(CCN(C(=O)NC(C)C)C2)C1`: the AC50 entry was “inactive”.

As for `C=CC(C)(C)c1[nH]c2ccccc2c1C1=C(O)C(=O)C(c2c[nH]c3c(CC=C(C)C)cccc23)=C(O)C1=O`, the AC50 was 0.00631 µM (active).

As for `N[C@@H](CSCc1ccccc1)C(=O)O`, the activity, negative = inhibition is -7.04% [at 11.4 µM].

Turning to `CN1CCN(c2ncc3nc(-c4cccs4)c(=O)n(-c4ccccc4)c3n2)CC1`, the AC50 entry is “inactive”.

`Cc1ccc(NC(=O)CCC(=O)NNS(=O)(=O)c2ccccc2)c(C)c1`: the AC50 entry is “inactive”.

For `Cc1nc2cccc([N+](=O)[O-])c2n1CCCN(C)C`, the activity, negative = inhibition is 3.67% [at 11.4 µM].

`CC(C)C1NC(=S)N(Cc2ccccc2)C1=O` (stereo unspecified): the AC50 result is “inactive”.

Consider `CCOC(=O)N1CCN(C(=O)c2ccc3nc(SCc4ccc(F)cc4)n(C)c3c2)CC1`, for which the AC50 result is “inactive”.

Turning to `Cc1cnc(CNc2cc(-c3ccccc3Cl)ncn2)cn1`, the AC50 entry is “inactive”.

As for `C/C(=C(/CCO)SSC[C@@H]1CCCO1)N(C=O)Cc1cnc(C)nc1N`, the activity, negative = inhibition is 9.85% [at 25.6 µM].

On to `COc1ccc(C(=O)Nc2cc(OC)cc(OC)c2)cc1`, for which the half-maximal activity concentration (AC50) is 7.08 µM (active).

Take `CCN(CC)S(=O)(=O)c1ccc(OC)c(NC(=O)CSc2ccccc2)c1`: the AC50 entry was “inactive”.

For `Cc1nc(SCC(=O)NCCc2ccccc2)c2oc3ccccc3c2n1`, the AC50 result was “inactive”.

Consider `Nc1nc(Cl)nc2c1ncn2[C@@H]1O[C@@H](COP(=O)(O)OP(=O)(O)OP(=O)(O)O)[C@@H](O)[C@H]1O`, for which the AC50 entry is “inactive”.

In general, AC50 refers to the concentration giving half of the maximal activity seen.
